# In PubChem BioAssay:
# Records with an inconclusive call do not appear. Active and inactive are the calls of the source.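 Rule for the calls, unless noted: active = percent response above 42, roughly 3 SD of non-fluorescent test compounds; inactive = the rest.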
# How the values were obtained:
# [1] = rapamycin-like changes in RPL19A-GFP expression – cell-based, S. cerevisiae, multiplex flow cytometry, primary screen (AID 1862; in the data active = percent of DMSO control GFP below about 86%;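 note: lower values mimic rapamycin by blocking the RPL19A rise seen in DMSO cells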); details: S. cerevisiae RPL19A-GFP strain, flow cytometry fluorescence, 3 h; at 10 µM; stronger effect = lower value
# [2] = TOR pathway GLN3 branch reporter MEP2-GFP changes – S. cerevisiae, multiplex flow cytometry, primary screen (AID 1867;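 active = GFP response, as percent of the DMSO control, above the screen-wide mean plus 3 SD, about 139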;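 note: median GFP channel fluorescence of barcode-gated MEP2-GFP cells measured by flow cytometry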); details: S. cerevisiae MEP2-GFP strain, 3 h, at 10 µM, stronger effect = higher value, 100% means same as DMSO wells
# [3] = TOR pathway RTG branch CIT2 reporter changes – S. cerevisiae, GFP fusion, multiplex flow cytometry, primary screen (AID 1870;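 active = percent response above a set limit, the screen-wide mean plus 3 SD, cut at about 130% in these data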;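 note: barcoded CIT2-GFP strain pooled with four other GFP strains with rapamycin as positive control; median GFP fluorescence per well over plate mean of DMSO wells so 100% = DMSO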); details: S. cerevisiae CIT2-GFP expression, 3 h, at 10 µM, stronger effect = higher value
# [4] = TOR pathway LAP4-GFP level changes – S. cerevisiae, multiplex flow cytometry, primary screen (AID 1873;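 active = GFP signal, as percent of the solvent control, above the screen mean plus 3 SD, about 149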); details: S. cerevisiae LAP4-GFP expression, 3 h, at 10 µM, stronger effect = higher value
# [5] = yeast AGP1-GFP level changes, GLN3 branch – cell-based, multiplex flow cytometry, S. cerevisiae, primary screen (AID 1887;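 active = GFP signal above the screen-wide mean plus 3 SD, that is over about 124.5% of the solvent control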;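 note: AGP1-GFP fusion strain of S. cerevisiae within a five-strain barcoded multiplex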); details: 3 h, at 10 µM, stronger effect = higher value
# [6] = reduced mouse 2C T cell binding to pMHC/ICAM-1 vesicles – MLPCN validation set, flow cytometry, LFA-1/ICAM-1 modulator project, pilot screen (AID 2523;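 active = response below a set limit, under 55% cells CD8-positive and vesicle-bound, and CD8 cells' 90th-percentile brightness under 279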;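 for vesicle binding response: mean PE anti-B7-1 fluorescence of CD8+ cells relative to row control; 100% = QL9-loaded vesicles with DMSO vehicle in the same plate row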); details: 2C mouse CD8+ T cells, at 7 µM, stronger effect = lower value; double positive events: measured here: CD8+/vesicle+ event percentage
# [7] = molecular target: Integrin beta-1 (Homo sapiens) + Integrin alpha-4 (Homo sapiens) (UniProt P13612+P05556); experiment: alpha4beta1 integrin LIBS antibody binding reduction – U937 cells, HUTS-21 mAb, flow cytometry, validation set, VLA-4 allosteric modulator project, pilot screen (AID 2674;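 active = inhibition above 50%, about 3 SD of the validation set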;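 note: antibody binding induced by the VLA-4 ligand LDV present at three times its Kd; 0% = LDV ligand with antibody and no compound and 100% = antibody without LDV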); details: HUTS-21 LIBS mAb binding, at 6.7 µM, stronger effect = higher value, binding induced by LDV ligand
# [8] = calorie-restriction mimetic ROS inhibitors, yeast – validation compound set, pilot screen (AID 2706;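 active = superoxide response below 65% of plate, a cut near 3 SD across the whole screen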;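 note: yeast exposed to compound for one week at 30 degrees C before staining; 100% = mean of all compound wells on the same plate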); details: S. cerevisiae aging, superoxide DHE fluorescence; at 10 µM; stronger effect = lower value
# [9] = molecular target: Beta-adrenergic receptor kinase 1 (Homo sapiens) (UniProt P25098); experiment: GRK2 binders displacing RNA aptamer, biochemical, validation, human GRK2, bead flow cytometry (AID 488806;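 active = aptamer binding inhibition above 30%, about 3 SD of noise from non-fluorescent compounds; inactive = inhibition at or below 30%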); details: bead-bound GRK2, FAM-aptamer displacement, at 10 µM, stronger effect = higher value
# [10] = molecular target: Beta-2 adrenergic receptor (Homo sapiens) (UniProt P07550); experiment: agonist-induced loss of surface beta2AR – cell-based, FAP fluorogen, flow cytometry, validation set, pilot screen (AID 504459); details: Am2.2-beta2AR cells, at 10 µM, stronger effect = higher value;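 note: agonist-driven loss of surface beta2AR via internalization measured by FAP dye flow cytometry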
# [11] = molecular target: AP-2 complex subunit beta (Homo sapiens) (UniProt P63010); experiment: beta-arrestin/AP2 interaction blockers – biochemical, validation set, GST-AP2 beads, flow cytometry, pilot screen (AID 504541;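 active = inhibition above 54%, about 3 SD of non-fluorescent compounds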;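 note: AP2 carries R879A mutation and is captured from E. coli lysate; bead-bound FITC arrestin peptide fluorescence measuring arrestin peptide binding to AP2; 0% = DMSO wells and 100% = excess unlabeled arrestin peptide control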); details: FITC arrestin peptide, at 10 µM, stronger effect = higher value, AP2 beta2 appendage fragment, R879A mutant
# [12] = cytosolic pH regulators acting via V-ATPase – S. cerevisiae, pHLuorin, HTS validation (AID 504600; in the data active = response above about 15%;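 note: plate controls were DMSO for no effect and reference compound for full effect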); details: V-ATPase proton transport, at 10 µM, stronger effect = higher value
# [13] = tested on: anti-desmoglein-3 scFv antibody binding to human DSG3; experiment: blockers of pathogenic pemphigus antibody–desmoglein-3 binding – biochemical, validation compound set, bead-based, flow cytometry, pilot screen (AID 588368;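 active = binding below the plate cutoff, the plate median minus 3 SD, with a reading above zero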;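 note: signal is the median channel fluorescence of bead-bound GFP antibody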); details: Protein G beads, DSG3-Fc, scFv-GFP binding, at 10 µM, stronger effect = lower value
# [14] = Nile Red efflux blockade in pump-expressing yeast – validation compound set, multiplex, phenotypic, pilot screen (AID 588506;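 active = efflux inhibition above 0.42, the validation set average plus 4 SD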;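 note: Nile Red retained in cells so higher fluorescence means more efflux inhibition; 0 = negative control wells and 1 = enniatin B 25 µM full block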); details: S. cerevisiae pump-expressing triplex, Nile Red efflux flow cytometry; at 10 µM; stronger effect = higher value; the pumps come from Candida albicans
# [15] = molecular target: ATP-binding cassette sub-family B member 6 (Homo sapiens) (UniProt Q9NP58); experiment: blockers of ABCB6-driven porphyrin uptake – K562-ABCB6 cells, flow cytometry, validation set, pilot screen (AID 588550;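 active = inhibition above the screen-wide mean plus 3 SD, about 51%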;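 note: 0% = DMSO wells and 100% = benzethonium chloride 70 µM positive control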); details: K562-ABCB6 porphyrin accumulation, 1 h, at 10 µM, stronger effect = higher value
# [16] = AML differentiation inducers, ER-HoxA9 marrow cells – cell-based, GFP/MAC1 double positive, flow cytometry, validation set, primary screen (AID 588685;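 active = differentiation response of at least 50%, scaled between solvent and reference control, from cells with both markers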;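 note: compound exposure lasts four days before antibody staining and flow analysis; 0% = DMSO wells and 100% = 5 µM fulvestrant positive control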); details: stronger effect = higher value, normalized: vehicle 0, fulvestrant 100
# Integrin beta-1 (Homo sapiens) + Integrin alpha-4 (Homo sapiens), sequence (P05556 whole entry, looked up): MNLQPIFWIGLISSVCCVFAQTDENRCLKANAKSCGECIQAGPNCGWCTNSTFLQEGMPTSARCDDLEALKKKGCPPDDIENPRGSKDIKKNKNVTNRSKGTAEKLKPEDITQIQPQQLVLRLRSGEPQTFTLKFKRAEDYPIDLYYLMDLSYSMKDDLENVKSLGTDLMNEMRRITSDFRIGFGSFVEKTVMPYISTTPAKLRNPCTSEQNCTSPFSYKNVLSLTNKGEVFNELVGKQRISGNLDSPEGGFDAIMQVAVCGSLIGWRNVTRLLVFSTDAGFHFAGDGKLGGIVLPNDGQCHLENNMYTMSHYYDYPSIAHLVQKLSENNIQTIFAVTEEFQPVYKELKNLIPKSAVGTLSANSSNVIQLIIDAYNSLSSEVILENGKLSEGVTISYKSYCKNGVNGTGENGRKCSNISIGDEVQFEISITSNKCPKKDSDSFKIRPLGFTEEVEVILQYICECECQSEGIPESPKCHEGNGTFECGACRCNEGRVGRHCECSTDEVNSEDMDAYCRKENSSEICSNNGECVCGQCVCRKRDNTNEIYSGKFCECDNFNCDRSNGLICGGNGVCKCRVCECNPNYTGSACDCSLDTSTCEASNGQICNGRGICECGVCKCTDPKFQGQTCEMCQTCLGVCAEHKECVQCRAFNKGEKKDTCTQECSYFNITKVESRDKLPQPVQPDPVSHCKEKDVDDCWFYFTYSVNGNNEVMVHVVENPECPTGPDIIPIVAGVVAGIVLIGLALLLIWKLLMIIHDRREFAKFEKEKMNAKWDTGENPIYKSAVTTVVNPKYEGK
# Integrin beta-1 (Homo sapiens) + Integrin alpha-4 (Homo sapiens), sequence (P13612 whole entry, looked up): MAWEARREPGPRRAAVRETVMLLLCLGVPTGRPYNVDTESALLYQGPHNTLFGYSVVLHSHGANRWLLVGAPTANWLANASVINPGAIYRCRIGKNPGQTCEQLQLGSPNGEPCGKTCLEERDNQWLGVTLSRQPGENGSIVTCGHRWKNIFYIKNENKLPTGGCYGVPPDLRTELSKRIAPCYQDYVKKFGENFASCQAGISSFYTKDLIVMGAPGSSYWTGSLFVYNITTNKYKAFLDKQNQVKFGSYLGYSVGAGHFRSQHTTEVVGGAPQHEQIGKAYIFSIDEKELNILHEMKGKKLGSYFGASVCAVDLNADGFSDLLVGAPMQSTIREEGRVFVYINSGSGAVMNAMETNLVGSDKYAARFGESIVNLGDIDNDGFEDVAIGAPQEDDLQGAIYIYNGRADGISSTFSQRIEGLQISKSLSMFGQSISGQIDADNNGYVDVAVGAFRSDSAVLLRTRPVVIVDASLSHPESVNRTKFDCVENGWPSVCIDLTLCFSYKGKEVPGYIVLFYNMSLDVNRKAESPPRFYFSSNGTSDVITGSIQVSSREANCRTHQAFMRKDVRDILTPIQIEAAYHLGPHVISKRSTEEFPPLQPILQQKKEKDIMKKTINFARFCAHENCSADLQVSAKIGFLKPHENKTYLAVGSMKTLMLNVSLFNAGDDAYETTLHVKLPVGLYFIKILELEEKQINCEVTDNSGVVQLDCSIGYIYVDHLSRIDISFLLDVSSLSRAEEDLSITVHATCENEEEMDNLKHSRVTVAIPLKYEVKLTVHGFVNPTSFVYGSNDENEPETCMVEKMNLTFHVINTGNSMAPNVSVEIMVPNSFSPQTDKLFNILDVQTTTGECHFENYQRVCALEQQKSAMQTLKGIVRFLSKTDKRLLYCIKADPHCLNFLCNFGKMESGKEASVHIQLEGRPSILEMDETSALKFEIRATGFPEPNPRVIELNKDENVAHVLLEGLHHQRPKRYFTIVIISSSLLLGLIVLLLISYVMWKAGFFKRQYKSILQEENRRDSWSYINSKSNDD
# Beta-2 adrenergic receptor (Homo sapiens), sequence (P07550 whole entry, looked up): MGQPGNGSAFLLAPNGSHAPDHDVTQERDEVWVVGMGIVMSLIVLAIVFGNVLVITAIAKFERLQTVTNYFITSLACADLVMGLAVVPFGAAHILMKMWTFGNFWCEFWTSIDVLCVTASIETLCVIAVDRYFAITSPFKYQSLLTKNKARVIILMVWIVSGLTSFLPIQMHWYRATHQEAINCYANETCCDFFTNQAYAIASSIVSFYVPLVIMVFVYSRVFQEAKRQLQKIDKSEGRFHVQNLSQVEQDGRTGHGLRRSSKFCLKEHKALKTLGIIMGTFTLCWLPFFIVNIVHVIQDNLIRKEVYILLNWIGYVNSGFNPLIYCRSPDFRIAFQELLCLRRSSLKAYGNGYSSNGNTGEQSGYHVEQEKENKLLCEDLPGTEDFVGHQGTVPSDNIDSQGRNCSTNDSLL
# ATP-binding cassette sub-family B member 6 (Homo sapiens), sequence (Q9NP58 whole entry, looked up): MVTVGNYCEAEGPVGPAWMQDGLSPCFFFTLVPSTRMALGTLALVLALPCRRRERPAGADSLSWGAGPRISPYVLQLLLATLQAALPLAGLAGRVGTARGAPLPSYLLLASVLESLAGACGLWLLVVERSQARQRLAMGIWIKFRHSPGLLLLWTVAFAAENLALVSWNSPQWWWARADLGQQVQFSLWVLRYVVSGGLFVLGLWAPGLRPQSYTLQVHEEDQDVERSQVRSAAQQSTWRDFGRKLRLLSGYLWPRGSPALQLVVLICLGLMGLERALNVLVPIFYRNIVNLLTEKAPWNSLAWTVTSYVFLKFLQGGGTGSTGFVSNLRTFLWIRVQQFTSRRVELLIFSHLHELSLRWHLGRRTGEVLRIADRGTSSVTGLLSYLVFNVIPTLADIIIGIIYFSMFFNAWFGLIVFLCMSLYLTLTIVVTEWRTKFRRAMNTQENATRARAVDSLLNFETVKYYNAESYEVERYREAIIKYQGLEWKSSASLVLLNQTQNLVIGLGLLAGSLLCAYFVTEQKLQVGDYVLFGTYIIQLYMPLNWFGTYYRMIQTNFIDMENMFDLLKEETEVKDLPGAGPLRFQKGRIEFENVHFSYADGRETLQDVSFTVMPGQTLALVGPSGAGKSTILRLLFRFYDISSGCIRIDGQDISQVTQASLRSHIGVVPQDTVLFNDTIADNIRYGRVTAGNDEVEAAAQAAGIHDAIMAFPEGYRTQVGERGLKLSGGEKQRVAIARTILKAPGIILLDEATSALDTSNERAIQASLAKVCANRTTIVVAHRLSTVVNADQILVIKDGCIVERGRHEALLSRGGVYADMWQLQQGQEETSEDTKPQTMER
# AP-2 complex subunit beta (Homo sapiens), sequence (P63010 whole entry, looked up, the tested form may be a part, one chain of several): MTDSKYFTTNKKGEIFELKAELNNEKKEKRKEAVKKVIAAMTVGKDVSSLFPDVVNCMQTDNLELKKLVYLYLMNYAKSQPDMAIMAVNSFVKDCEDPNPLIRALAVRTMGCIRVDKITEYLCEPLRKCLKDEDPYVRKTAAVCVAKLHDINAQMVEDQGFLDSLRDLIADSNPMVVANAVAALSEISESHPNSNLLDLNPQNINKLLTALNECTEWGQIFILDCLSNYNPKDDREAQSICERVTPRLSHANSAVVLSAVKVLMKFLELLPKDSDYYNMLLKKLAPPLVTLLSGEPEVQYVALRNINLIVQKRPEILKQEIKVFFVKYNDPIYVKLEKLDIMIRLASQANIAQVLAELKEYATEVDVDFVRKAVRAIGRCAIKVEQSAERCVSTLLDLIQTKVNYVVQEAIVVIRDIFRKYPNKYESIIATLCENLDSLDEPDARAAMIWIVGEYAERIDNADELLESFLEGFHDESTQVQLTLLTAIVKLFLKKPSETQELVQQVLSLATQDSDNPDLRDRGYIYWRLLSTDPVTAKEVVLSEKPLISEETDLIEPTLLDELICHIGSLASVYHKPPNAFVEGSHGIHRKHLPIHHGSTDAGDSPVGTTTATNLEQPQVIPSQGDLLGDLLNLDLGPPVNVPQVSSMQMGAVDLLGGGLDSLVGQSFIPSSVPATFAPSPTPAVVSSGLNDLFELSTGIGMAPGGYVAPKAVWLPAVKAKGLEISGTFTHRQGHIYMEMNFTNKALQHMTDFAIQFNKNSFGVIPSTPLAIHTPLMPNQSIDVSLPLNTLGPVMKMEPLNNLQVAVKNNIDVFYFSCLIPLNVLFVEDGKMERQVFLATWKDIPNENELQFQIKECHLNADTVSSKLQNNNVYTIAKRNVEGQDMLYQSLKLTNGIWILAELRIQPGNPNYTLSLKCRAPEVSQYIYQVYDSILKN
# Beta-adrenergic receptor kinase 1 (Homo sapiens), sequence (P25098 whole entry, looked up): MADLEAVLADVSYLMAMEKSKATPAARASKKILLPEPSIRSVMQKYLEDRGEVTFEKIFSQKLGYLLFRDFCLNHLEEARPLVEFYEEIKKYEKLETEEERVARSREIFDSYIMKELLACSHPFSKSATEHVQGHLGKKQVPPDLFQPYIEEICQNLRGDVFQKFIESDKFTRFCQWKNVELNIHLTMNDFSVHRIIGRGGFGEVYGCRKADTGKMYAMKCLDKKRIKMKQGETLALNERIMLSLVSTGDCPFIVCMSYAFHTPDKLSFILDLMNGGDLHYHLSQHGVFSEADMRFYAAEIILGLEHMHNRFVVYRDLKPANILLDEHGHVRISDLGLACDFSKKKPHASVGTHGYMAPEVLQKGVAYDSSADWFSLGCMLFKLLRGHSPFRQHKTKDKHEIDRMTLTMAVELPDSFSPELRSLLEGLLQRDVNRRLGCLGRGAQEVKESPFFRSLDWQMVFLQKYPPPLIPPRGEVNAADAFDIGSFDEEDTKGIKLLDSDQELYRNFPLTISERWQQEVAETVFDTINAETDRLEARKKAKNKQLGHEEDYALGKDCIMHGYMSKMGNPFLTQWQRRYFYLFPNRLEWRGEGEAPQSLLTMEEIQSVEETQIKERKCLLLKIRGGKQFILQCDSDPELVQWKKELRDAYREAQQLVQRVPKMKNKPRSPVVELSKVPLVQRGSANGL
SMILES,percent of DMSO control GFP [1],GFP response vs DMSO [2],percent response of DMSO control [3],GFP response vs DMSO [4],"GFP response, % of DMSO [5]",double positive events [6] [%],vesicle binding response [6],inhibition [7],superoxide response (% of plate) [8],aptamer binding inhibition [9],response [10],inhibition [11],response [12],binding (% of control) [13],efflux inhibition (fraction of control) [14],inhibition [15],differentiation response [16]
COc1cc(C2Nc3ccccc3NC3=C2C(=O)CC(c2ccc(OC)c(OC)c2)C3)ccc1O (stereo not given),107% (inactive),95.2% (inactive),117% (inactive),64.1% (inactive),92.2% (inactive),53.7,104% (inactive),-3.16% (inactive),107% (inactive),3% (inactive),0.79% (inactive),-8.83% (inactive),1.04% (inactive),98.4% (inactive),-0.35 (inactive),11% (inactive),-18.4% (inactive)
CC(C)CN(C)Cc1c(C(=O)N2CCc3ccccc3C2)nc2ccc(Cl)cn12,105% (inactive),103% (inactive),107% (inactive),98% (inactive),105% (inactive),62.4,147% (inactive),8.29% (inactive),99.2% (inactive),0% (inactive),-16.8% (inactive),20.6% (inactive),-4% (inactive),104% (inactive),0.22 (inactive),11% (inactive),-13.3% (inactive)
COC(=O)c1cc(COc2ccc3ccc(=O)oc3c2)c(C)o1,105% (inactive),104% (inactive),101% (inactive),109% (inactive),92.4% (inactive),59.9,120% (inactive),-15.8% (inactive),108% (inactive),1% (inactive),7.33% (inactive),-2.54% (inactive),-7.29% (inactive),102% (inactive),0.29 (inactive),12% (inactive),-7.5% (inactive)
COc1ccccc1Oc1c(C)oc2c(CN3CCN(CCO)CC3)c(O)ccc2c1=O,104% (inactive),101% (inactive),109% (inactive),98% (inactive),104% (inactive),58.7,111% (inactive),-11.8% (inactive),96.1% (inactive),-1% (inactive),6.51% (inactive),-2.65% (inactive),0.24% (inactive),103% (inactive),-0.14 (inactive),-1% (inactive),11.5% (inactive)
CCOc1ccc(C(=O)N2CCCC2C(=O)O)cc1 (stereo not given),97.9% (inactive),101% (inactive),100% (inactive),103% (inactive),102% (inactive),62.9,163% (inactive),13.4% (inactive),107% (inactive),6% (inactive),-15.7% (inactive),1.45% (inactive),6.32% (inactive),101% (inactive),-0.04 (inactive),6% (inactive),-1.05% (inactive)
CC(=O)OC(C)C[N+](C)(C)C (stereo not given),103% (inactive),102% (inactive),96.4% (inactive),115% (inactive),124% (inactive),65.5,191% (inactive),-7.08% (inactive),86.6% (inactive),5% (inactive),-16.2% (inactive),-17.2% (inactive),0.37% (inactive),107% (inactive),0 (inactive),6% (inactive),6.83% (inactive)
COc1c(C=O)c(CCN(C)C(=O)c2ccc(F)cc2)cc2c1OCO2,103% (inactive),104% (inactive),100% (inactive),104% (inactive),106% (inactive),59.6,171% (inactive),3.14% (inactive),115% (inactive),4% (inactive),-22.5% (inactive),10.3% (inactive),2.09% (inactive),109% (inactive),-0.17 (inactive),-2% (inactive),19.6% (inactive)
CCC(=O)O[C@]1(C(=O)CCl)[C@@H](C)C[C@H]2[C@@H]3CCC4=CC(=O)C=C[C@]4(C)[C@@]3(F)[C@@H](O)C[C@@]21C,99.8% (inactive),103% (inactive),106% (inactive),91.5% (inactive),106% (inactive),64.6,228% (inactive),-9.13% (inactive),120% (inactive),4% (inactive),11.3% (inactive),3.88% (inactive),-2.3% (inactive),97.9% (inactive),1.03 (active),-10% (inactive),-13.3% (inactive)
COc1ccc2c3c([nH]c2c1)C1(NCC3)C(=O)Nc2ccccc21 (stereo not given),95.4% (inactive),105% (inactive),89.1% (inactive),103% (inactive),101% (inactive),59.5,175% (inactive),-15.4% (inactive),97.3% (inactive),0% (inactive),-10.9% (inactive),10.3% (inactive),-0.21% (inactive),97.6% (inactive),0.05 (inactive),-6% (inactive),10.4% (inactive)
CCC(CO)NCCNC(CC)CO (stereo not given),95.5% (inactive),139% (inactive),101% (inactive),87.5% (inactive),97.7% (inactive),66.7,133% (inactive),4.52% (inactive),91.3% (inactive),-1% (inactive),3.66% (inactive),33.3% (inactive),-3.71% (inactive),103% (inactive),-0.28 (inactive),114% (active),-1.64% (inactive)
